# In PubChem BioAssay (NCATS):
# Results filed as inconclusive are left out. A number with no mark means an inactive call. The source made the active and inactive calls. Calls follow the shape of the dose curve; as a rule, active = well fitted inhibition curve with a large enough effect; inconclusive = small, poorly fitted or top-dose-only effect; inactive = flat fitted curve, though single readings scatter.
# Target: Calcium and integrin-binding protein 1 (Homo sapiens) (UniProt Q99828)
# Test: Primary qHTS for Identification of Calcium Integrin Binding Protein 1 (CIB1) Competitor (AID 1508620);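 also: GST tagged CIB1 binding a fluorescein labelled alphaIIb integrin peptide tracer; top concentration of the series differs between compounds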
# Conditions: CIB1-GST / FITC-alphaIIb peptide fluorescence polarization; series mostly up to 114 µM; activity change, negative = inhibition: at the top concentration
# From the text: Assay Provider: Ulhas P. Naik, PhD Sidney Kimmel Medical College Thomas Jefferson University, Philadelphia, PA Primary function of platelets is to maintain hemostasis. At the site of vascular injury, platelets adhere to adhesive proteins such as collagen and von Willebrand factor. Adherent platelets are activated and generate soluble platelet agonists such as thrombin, ADP and thromboxane A2. Following exposure of circulating platelets to these agonists, results in platelet shape change, granule secretion and activation of platelet integrin alphaIIb-beta3. Ligand binding to activated integrin alphaIIb-beta3 triggers outside-in signaling, leading to platelet aggregation, stabilization of platelet plug, and clot retraction. Upon atherosclerotic plaque rupture also causes platelet plug formation, which underlies a number of cardiovascular diseases such as myocardial infraction and stroke. A number of anti-platelet drugs such as aspirin, clopidogrel, prasugrel, vorapaxar, and eptifibatide are currently available to prevent the thrombotic complications. However, these anti-platelet agents have several limitations including inherent variability in individual responses, developing resistance, and serious bleeding side effects. For these reasons they are not suitable for long-term protection. Based on the experiences with current anti-platelet drugs, it appears that the most useful therapeutic approach is to intersect the secondary responses such as integrin outside-in signaling or recruitment of platelets by TxA2 and secreted ADP. Compounds, which can largely preserve the primary hemostatic function of platelets but inhibit secondary response will be most desired therapeutic agents for treatment of cardiovascular disease. CIB1 is a calcium integrin binding protein, which specifically interact with the alphaIIb subunit of integrin alphaIIb-beta3. Binding of CIB1 to alphaIIb regulates the outside-in signaling in platelets, which is needed for thrombus stabilization and thrombus growth. […] Therefore, we propose that discovery of a small molecule that can prevent the association of CIB1 and alphaIIb-beta3 will be a potential anti-platelet agent that can block the thrombus formation without undue effect on hemostasis. Reference: [1] Naik MU, Nigam A, Manrai P, et al. CIB1 deficiency results in impaired thrombosis: the potential role of CIB1 in outside-in signaling through integrin alpha IIb beta 3. J Thromb Haemost.
# PROTOCOL TABLES SEQUENCE No. (1, 2, 3, etc.); […] (e.g., Cells, Incubation, Reagent, etc.); VALUE and DESCRIPTION. 1; Reagent; 3 uL; Protein or buffer (4/3x) 2; Compound; 46 nL; Control inhibitor / compound library 3; Time; 15 min; Room temperature incubation 4; Reagent; 1 uL; Fluorescent labeled peptide (4x) 5; Time; 1000 rpm; Centrifuge 6; Time; 15 min; Room temperature incubation 7; Detection; Ex 480/ Em 540; ViewLux Fluorescence Read NOTES (numbers refer to sequence above) 1; Protein Mixture: C1B1-GST (final concentrations of 1 uM). […] 3; Room temperature incubation. 4; Fluorescent Labeled Peptide: FITC-aIIb (final concentration of 100 nM). Sequence of alphaIIb peptide: Acetyl-[…]-FITC (purity is 95.83%). 5; Centrifuge 1000 rpm (164 g) for 15 seconds. 6; Room temperature incubation. 7; ViewLux Fluorescent Polization Read: excitation = 480(20) / emission = 540(25) S and P; FITC Dichroic mirror.
# % is scaled to controls: 0 for no effect and ±100 for the full control effect.
# Calcium and integrin-binding protein 1 (Homo sapiens), sequence (Q99828 whole entry, looked up): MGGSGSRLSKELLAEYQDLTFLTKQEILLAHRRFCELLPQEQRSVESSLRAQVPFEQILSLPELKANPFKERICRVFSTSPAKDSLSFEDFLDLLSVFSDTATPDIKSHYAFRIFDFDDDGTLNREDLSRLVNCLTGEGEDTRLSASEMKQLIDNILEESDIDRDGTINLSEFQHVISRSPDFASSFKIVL
SMILES,outcome,"activity change, negative = inhibition"
CCN(CC)CCNC(=O)c1cc(Cl)c(N)cc1OC,inactive,
CCCCC(CC)COC(=O)c1ccccc1O (stereo not given),,0.482%
CCCCC/C(C=O)=C\c1ccccc1,,1.31%
CCC(=O)c1ccc(O)cc1,,-4.51%
CCN(CC)C(C)CN1c2ccccc2Sc2ccccc21 (stereo not given),,-1.54%
O=c1cc[nH]c(=O)[nH]1,,-2.33%
CN(C)CCOC(C)(c1ccccc1)c1ccccn1 (stereo not given),,-2.55%
NC(=O)NC(=O)Cc1ccccc1,,2.96%
CCN(CC)C(=O)Nc1ccc(OCC(O)CNC(C)(C)C)c(C(C)=O)c1 (stereo not given),inactive,
CCN(CC)CCNC(=O)c1c(C)[nH]c(/C=C2\C(=O)Nc3ccc(F)cc32)c1C,,37.6%
Oc1cn2c(n1)Nc1ccc(Cl)c(Cl)c1C2,,2.41% [at 57.7 µM]
OCC(O)CN1CCN(c2ccccc2)CC1 (stereo not given),inactive,
CN(C)CCN(Cc1ccccc1)c1ccccn1,,38.8%
CCN(CC)CCOC(=O)C1(C2CCCCC2)CCCCC1,,0.866%
O=C(O)[C@H](O)c1ccccc1,,1.91%
O=C1N=C(O)CN1/N=C/c1ccc(-c2ccc([N+](=O)[O-])cc2)o1,,-14.8%
CC1=C(CC(=O)O)c2cc(F)ccc2/C1=C\c1ccc(S(C)(=O)=O)cc1,,-0.244%
O=c1cc[nH]c(=S)[nH]1,,-0.488%
CN(C)CCC=C1c2ccccc2CCc2ccccc21,,-2.24%
NC(=O)c1ncn([C@@H]2O[C@H](CO)[C@@H](O)[C@H]2O)n1,,1.2%

SMILES,outcome,"activity change, negative = inhibition"
Cc1c(O)cccc1C(=O)N[C@@H](CSc1ccccc1)[C@H](O)CN1C[C@H]2CCCC[C@H]2C[C@H]1C(=O)NC(C)(C)C,,-0.3%
CC1=C(/C=C/C(C)=C/C=C/C(C)=C/C(=O)O)C(C)(C)CCC1,,-3.88%
O=C(Oc1ccccc1C(=O)O)c1ccccc1O,,0.216%
N[C@H]1C(O)O[C@H](CO)[C@@H](O)[C@@H]1O (stereo not given in full),,0.756%
Cc1ccc2nc(N)[nH]c(=O)c2c1Sc1ccncc1,inactive,
COc1ccc2cc1Oc1cc3c(cc1OC)CC[N+](C)(C)[C@H]3Cc1ccc(cc1)Oc1c(OC)c(OC)cc3c1[C@@H](C2)[N+](C)(C)CC3,,6.82%
Nc1ccc(S(=O)(=O)Nc2ccc(Cl)nn2)cc1,,-5.25%
CN(N=O)C(=O)N[C@@H]1[C@@H](O)[C@H](O)[C@@H](CO)O[C@@H]1O,,3.49%
CC(C(O)c1ccc(O)cc1)N1CCC(Cc2ccccc2)CC1 (stereo not given),inactive,
Nc1nc2c(ncn2CCC(CO)CO)c(=O)[nH]1,inactive,
O=C(O)c1ccccc1O,,-0.917%
CC(CN1c2ccccc2Sc2ccccc21)N(C)C (stereo not given),,-3.14%
COc1cc(C)c(Cc2cnc(N)nc2N)cc1OC,,4.46%
C[C@@H]1CN(c2c(F)c(F)c3c(=O)c(C(=O)O)cn(C4CC4)c3c2F)C[C@H](C)N1,inactive,
COc1ccc(Cl)cc1C(=O)NCCc1ccc(S(=O)(=O)NC(=O)NC2CCCCC2)cc1,inactive,
Nc1ccc(S(=O)(=O)Nc2nccs2)cc1,inactive,
CC(C)c1c(C(=O)Nc2ccccc2)c(-c2ccccc2)c(-c2ccc(F)cc2)n1CC[C@@H](O)C[C@@H](O)CC(=O)O,inactive,
CC1(C)S[C@@H]2[C@H](NC(=O)Cc3ccccc3)C(=O)N2[C@H]1C(=O)O (tested in a mixture with another compound),,2.27%
CC1(C)CO[C@@H](CC(=O)O)CN1,,1.43%
CSc1ccc2c(c1)C(N1CCN(C)CC1)Cc1ccccc1S2 (stereo not given),,3.67%
